Measurements from the supplement of paper PMC8728848.
The entries come from a sample that favours the strongest signals as a whole.

Assays:
Experiment in all cases: glycan array binding signal (z-score within array); higher = stronger binding
Settings in all cases: glycan notation: IUPAC condensed, linker removed
[1] = biological target: Fuc(a1-2)Gal(b1-3)GalNAc(b1-3)Gal
How it was run: (§1)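 Negative Z-scores can be read as non-binding. The Z-score is calculated within each array and then averaged across arrays of one protein sequence at different concentrations or buffers and across linkers. Arrays, 3228 in all, were curated from the Consortium for Functional Glycomics database and kept only where the protein sequence was available.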

[2] = biological target: Fuc(a1-2)Gal(b1-4)GlcNAc(b1-2)Man(a1-3)[Fuc(a1-2)Gal(b1-4)GlcNAc(b1-2)Man(a1-6)]Man(b1-4)GlcNAc(b1-4)GlcNAc
How it was run: as §1

[3] = biological target: Fuc(a1-2)Gal(b1-4)[Fuc(a1-3)]GlcNAc
How it was run: as §1

[4] = biological target: Fuc(a1-2)[Gal(a1-3)]Gal(b1-4)Glc
How it was run: as §1

[5] = biological target: Fuc(a1-2)[GalNAc(a1-3)]Gal(b1-4)GlcNAc(b1-3)Gal(b1-4)GlcNAc(b1-3)Gal(b1-4)GlcNAc
How it was run: as §1

[6] = biological target: Gal(a1-3)Gal
How it was run: as §1

[7] = biological target: Gal(a1-3)Gal(b1-4)GlcNAc(b1-3)GalNAc
How it was run: as §1

[8] = biological target: Gal(a1-3)Gal(b1-4)[Fuc(a1-3)]GlcNAc(b1-2)Man(a1-3)[Gal(a1-3)Gal(b1-4)[Fuc(a1-3)]GlcNAc(b1-2)Man(a1-6)]Man(b1-4)GlcNAc(b1-4)GlcNAc
How it was run: as §1

[9] = biological target: Gal(a1-3)GalNAc
How it was run: as §1

[10] = biological target: Gal(b1-3)Gal(b1-4)GlcNAc
How it was run: as §1

[11] = biological target: Gal(b1-3)GlcNAc(b1-2)Man(a1-3)[Gal(b1-3)GlcNAc(b1-2)Man(a1-6)]Man(b1-4)GlcNAc(b1-4)[Fuc(a1-6)]GlcNAc
How it was run: as §1

[12] = biological target: Gal(b1-4)GlcNAc(b1-2)Man(a1-3)[Gal(b1-4)GlcNAc(b1-2)Man(a1-6)]Man(b1-4)GlcNAc(b1-4)GlcNAc
How it was run: as §1

[13] = biological target: Gal(b1-4)GlcNAc(b1-2)Man(a1-3)[Gal(b1-4)GlcNAc(b1-2)Man(a1-6)]Man(b1-4)GlcNAc(b1-4)[Fuc(a1-6)]GlcNAc
How it was run: as §1

[14] = biological target: Gal(b1-4)GlcNAc(b1-3)Gal(b1-4)GlcNAc(b1-3)Gal(b1-4)GlcNAc
How it was run: as §1

[15] = biological target: Gal(b1-4)GlcNAc(b1-3)Gal(b1-4)[Fuc(a1-3)]GlcNAc(b1-3)Gal(b1-4)[Fuc(a1-3)]GlcNAc
How it was run: as §1

[16] = biological target: Gal(b1-4)GlcNAc(b1-3)[GlcNAc(b1-6)]Gal(b1-4)GlcNAc
How it was run: as §1

[17] = biological target: Gal6S(b1-4)Glc6S
How it was run: as §1

[18] = biological target: GalNAc(a1-3)Gal
How it was run: as §1

[19] = biological target: GlcNAc(a1-4)Gal(b1-4)GalNAc
How it was run: as §1

[20] = biological target: GlcNAc(a1-4)Gal(b1-4)GlcNAc(b1-3)Gal(b1-4)[Fuc(a1-3)]GlcNAc(b1-3)Gal(b1-4)[Fuc(a1-3)]GlcNAc
How it was run: as §1

[21] = biological target: GlcNAc(b1-2)Man(a1-3)[GlcNAc(b1-2)Man(a1-6)]Man(b1-4)GlcNAc(b1-4)[Fuc(a1-6)]GlcNAc
How it was run: as §1

[22] = biological target: Man(a1-3)[Man(a1-6)]Man(a1-6)[Man(a1-2)Man(a1-3)]Man(b1-4)GlcNAc(b1-4)GlcNAc
How it was run: as §1

[23] = biological target: Neu5Ac(a2-3)Gal(b1-4)GlcNAc(b1-3)Gal(b1-4)GlcNAc
How it was run: as §1

[24] = biological target: Neu5Ac(a2-3)Gal(b1-4)[Fuc(a1-3)]GlcNAc
How it was run: as §1

[25] = biological target: Neu5Ac(a2-3)GalNAc(b1-4)GlcNAc
How it was run: as §1

[26] = biological target: Neu5Ac(a2-6)Gal
How it was run: as §1

[27] = biological target: Neu5Gc(a2-3)Gal(b1-4)[Fuc(a1-3)]GlcNAc
How it was run: as §1

[28] = biological target: Neu5Gc(b2-6)Gal(b1-4)GlcNAc
How it was run: as §1

B1: SRS6 (Toxoplasma gondii), Q9NH12 (protein)
chain: MARTGSMQQRRGGFQTTARMLMAVCVSGVLLLSSGPSSANKLTEGQQNQNSGPGAATQEGPTIEGAVAKCVLKTTAAENGSSRAKNTTGLTLSKENLVVSLQCSGEKNAIVPKDQKKVCSAAPNAKVADCKGADTDKQVTLKSLLGTSGDIQWEKTIVSTDNKGEVMTLKIKESELPLFDKAFFVGCEEDKAQTRTSQATECKVNVSVKARPSTVGENNVVTCAYGKDSNPRPLEVEMSADNDTLTIDCGTDGSLKPTKYTEEFCVTDNSQLESCTTKKFSEILPTFLPSWWVSDSQNGSAKLTIPESGFPEEQQQFRLGCVPKKTTQSPQANPSVKTEKEEGAQNTDASTSNCSVIVTVKASNFSSLASSIAPTAAVAGGAAALTGFLVGSF
glycan array binding signal (z-score) [1]: 1.86 | glycan array binding signal (z-score) [2]: 1.71 | glycan array binding signal (z-score) [3]: 0.016 | glycan array binding signal (z-score) [4]: -0.753 | glycan array binding signal (z-score) [5]: -0.105 | glycan array binding signal (z-score) [6]: 0.351 | glycan array binding signal (z-score) [7]: 0.006 | glycan array binding signal (z-score) [8]: 0.436 | glycan array binding signal (z-score) [9]: -0.288 | glycan array binding signal (z-score) [10]: -0.549 | glycan array binding signal (z-score) [11]: 1.28 | glycan array binding signal (z-score) [12]: -0.558 | glycan array binding signal (z-score) [13]: 3.04 | glycan array binding signal (z-score) [14]: 2.32 | glycan array binding signal (z-score) [15]: -0.096 | glycan array binding signal (z-score) [16]: 0.169 | glycan array binding signal (z-score) [17]: 4.38 | glycan array binding signal (z-score) [18]: 0.054 | glycan array binding signal (z-score) [19]: 0.375 | glycan array binding signal (z-score) [20]: 0.807 | glycan array binding signal (z-score) [21]: 13.7 | glycan array binding signal (z-score) [22]: 1.44 | glycan array binding signal (z-score) [23]: 2.13 | glycan array binding signal (z-score) [24]: -0.808 | glycan array binding signal (z-score) [25]: -0.177 | glycan array binding signal (z-score) [26]: 0.288 | glycan array binding signal (z-score) [27]: 0.103 | glycan array binding signal (z-score) [28]: 0.403
